Laboratory results: PubChem BioAssay AID1159580 (chemical genetic matrix, 2015)
Values joined by “and” are separate entries in the source; they are usually repeats but may differ in a detail not shown here. Equal values may be shown once. Out of some 5,500 compounds screened, about 2,000 (36%) were called active. Another 18% or so got no clear call; they are omitted. No stated cut-off is given here; in the data, active means normalized growth mostly below about 0.91 (no sharp cut-off); inconclusive means no clear call, values can overlap the other calls; inactive means mostly above about 0.92. Some of the results follow.

Experiment: chemical genetic growth profiling, strain panel (AID 1159580);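 further: tested at 20 µM; growth read once vehicle control cultures reached saturation at 30 °C; 1 = growth at the plate median or of vehicle wells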
Conditions: S. cerevisiae deletion strains, growth OD

Measured: normalized growth

CC(CCC(=O)O)[C@H]1CCC2C3C(C[C@H](O)[C@@]21C)[C@@]1(C)CC[C@@H](O)C[C@H]1C[C@H]3O (some centres not stated)
inactive: locus YAL013W, strain DEP1, stronger effect = lower value 1.01 | locus YAL021C, strain ccr4, stronger effect = lower value 1.08 | locus YAL026C, strain drs2, stronger effect = lower value 1.03 | locus YAL030W, strain snc1, stronger effect = lower value 1.01 | locus YBL061C, strain skt5, stronger effect = lower value 1 | locus YBR009C, strain hhf1, stronger effect = lower value 1.05 | locus YBR021W, strain FUR4, stronger effect = lower value 0.995 | locus YBR023C, strain chs3, stronger effect = lower value 1.01 | locus YBR171W, strain sec66, stronger effect = lower value 1.02 | locus YBR229C, strain ROT2, stronger effect = lower value 1.01 | locus YBR231C, strain swc5, stronger effect = lower value 1 | locus YBR279W, strain paf1, stronger effect = lower value 1.02 | locus YCL011C, strain gbp2, stronger effect = lower value 1.02 | locus YCL016C, strain dcc1, stronger effect = lower value 1 | locus YCL029C, strain bik1, stronger effect = lower value 1.02 | locus YCL061C, strain MRC1, stronger effect = lower value 1.01 | locus YCL069W, strain vba3, stronger effect = lower value 1.02 | locus YCR088W, strain abp1, stronger effect = lower value 1.01 | locus YDL005C, strain med2, stronger effect = lower value 1.01 | locus YDL035C, strain GPR1, stronger effect = lower value 1.03 | locus YDL040C, strain nat1, stronger effect = lower value 1.02 | locus YDL074C, strain BRE1, stronger effect = lower value 1.02 | locus YDL101C, strain DUN1, stronger effect = lower value 1.02 | locus YDL185W, strain tfp1, stronger effect = lower value 1 | locus YDL192W, strain arf1, stronger effect = lower value 1.01 | locus YDR001C, strain nth1, stronger effect = lower value 1.02 | locus YDR069C, strain doa4, stronger effect = lower value 1.02 | locus YDR101C, strain arx1, stronger effect = lower value 0.985 | locus YDR137W, strain rgp1, stronger effect = lower value 0.991 | locus YDR159W, strain sac3, stronger effect = lower value 1.03 | locus YDR162C, strain NBP2, stronger effect = lower value 1.02 | locus YDR195W, strain ref2 1.03 | locus YDR297W, strain sur2, stronger effect = lower value 0.998 | locus YDR318W, strain mcm21, stronger effect = lower value 1.01 | locus YDR334W, strain swr1, stronger effect = lower value 1.03 | locus YDR335W, strain msn5, stronger effect = lower value 0.986 | locus YDR388W, stronger effect = lower value 1 | locus YDR392W, strain spt3, stronger effect = lower value 0.958 | locus YDR502C, strain sam2, stronger effect = lower value 1.01 | locus YEL003W, strain gim4, stronger effect = lower value 1.02 | locus YEL037C, strain rad23, stronger effect = lower value 1.03 | locus YEL061C, strain CIN8 (second series), stronger effect = lower value 1.02 | locus YEL061C, strain CIN8, stronger effect = lower value 1.03 | locus YER015W, strain faa2, stronger effect = lower value 0.982 | locus YER016W, strain bim1, stronger effect = lower value 0.99 | locus YER110C, stronger effect = lower value 1 | locus YER111C, strain swi4, stronger effect = lower value 1.03 | locus YER155C, strain BEM2 (second series), stronger effect = lower value 1.02 | locus YER155C, strain BEM2, stronger effect = lower value 1.01 | locus YER167W, strain BCK2, stronger effect = lower value 1.02 | locus YFR010W, strain ubp6, stronger effect = lower value 1.03 | locus YGL078C, strain dbp3, stronger effect = lower value 1.01 | locus YGL086W, strain mad1, stronger effect = lower value 1 | locus YGL167C, strain pmr1, stronger effect = lower value 0.995 | locus YGL173C, strain kem1, stronger effect = lower value 1.04 | locus YGL227W, strain vid30, stronger effect = lower value 1.01 | locus YGL240W, strain doc1, stronger effect = lower value 1.01 | locus YGL248W, strain PDE1, stronger effect = lower value 1.02 | locus YGL253W, strain hxk2, stronger effect = lower value 1.02 | locus YGR135W, strain pre9, stronger effect = lower value 0.993 | locus YGR252W, strain gcn5, stronger effect = lower value 0.965 | locus YHR013C, strain ard1, stronger effect = lower value 1.03 | locus YHR027C, strain rpn1, stronger effect = lower value 0.994 | locus YHR030C, strain SLT2, stronger effect = lower value 1.01 and 0.992 | locus YHR079C, strain IRE1 (second series), stronger effect = lower value 1 | locus YHR079C, strain IRE1, stronger effect = lower value 0.975 | locus YHR094C, strain hxt1, stronger effect = lower value 1 | locus YHR129C, strain ARP1, stronger effect = lower value 1.02 | locus YHR142W, strain chs7, stronger effect = lower value 1.05 | locus YHR200W, strain rpn10, stronger effect = lower value 0.994 | locus YIL066C, strain RNR3, stronger effect = lower value 1 | locus YIL073C, strain SPO22, stronger effect = lower value 1 | locus YIL125W, strain kgd1, stronger effect = lower value 1.01 | locus YIR030C, strain dcg1, stronger effect = lower value 1 | locus YJL092W, strain hpr5, stronger effect = lower value 1.01 | locus YJL095W, strain BCK1 (second series), stronger effect = lower value 1.01 | locus YJL095W, strain BCK1, stronger effect = lower value 1.02 and 0.977 | locus YJL115W, strain asf1, stronger effect = lower value 1.03 | locus YJL129C, strain trk1, stronger effect = lower value 1.05 | locus YJL134W, strain LCB3, stronger effect = lower value 1.01 | locus YJL154C, strain vps35, stronger effect = lower value 1.02 | locus YJL164C, strain tpk1, stronger effect = lower value 1.06 | locus YJL166W, strain qcr8, stronger effect = lower value 1.03 | locus YJL168C, strain set2, stronger effect = lower value 1.01 | locus YJL187C, strain SWE1 (second series), stronger effect = lower value 1.01 | locus YJL187C, strain SWE1, stronger effect = lower value 1.01 | locus YJR043C, strain POL32, stronger effect = lower value 0.994 | locus YJR066W, strain TOR1, stronger effect = lower value 0.93 | locus YKL009W, strain mrt4, stronger effect = lower value 0.959 | locus YKL068W, stronger effect = lower value 1.02 | locus YKL085W, strain MDH1 (second series), stronger effect = lower value 1 | locus YKL085W, strain MDH1, stronger effect = lower value 1 | locus YKL160W, strain elf1, stronger effect = lower value 0.995 | locus YKR001C, strain vps1, stronger effect = lower value 1.01 | locus YKR026C, strain gcn3, stronger effect = lower value 1.02 | locus YKR091W, strain srl3, stronger effect = lower value 1.02 | locus YLL001W, strain dnm1, stronger effect = lower value 0.989 | locus YLL026W, stronger effect = lower value 1.01 | locus YLL041C, strain sdh2, stronger effect = lower value 1.02 | locus YLR027C, strain aat2, stronger effect = lower value 1.02 | locus YLR039C, strain RIC1, stronger effect = lower value 1.09 | locus YLR058C, strain SHM2, stronger effect = lower value 1.02 | locus YLR102C, strain apc9, stronger effect = lower value 0.998 | locus YLR113W, strain HOG1, stronger effect = lower value 0.983 | locus YLR221C, strain rsa3, stronger effect = lower value 1.01 | locus YLR258W, strain gsy2, stronger effect = lower value 1.04 | locus YLR262C, strain YPT6 (second series), stronger effect = lower value 1.05 | locus YLR262C, strain YPT6, stronger effect = lower value 1.11 | locus YLR268W, strain sec22, stronger effect = lower value 0.986 | locus YLR320W, strain mms22, stronger effect = lower value 1.03 | locus YLR330W, strain CHS5, stronger effect = lower value 1.01 | locus YLR342W, strain FKS1 (second series), stronger effect = lower value 1.01 | locus YLR342W, strain FKS1, stronger effect = lower value 1 | locus YLR357W, strain rsc2, stronger effect = lower value 1.01 | locus YLR370C, strain arc18, stronger effect = lower value 0.999 | locus YLR371W, strain rom2, stronger effect = lower value 1 | locus YLR384C, strain iki3, stronger effect = lower value 0.991 | locus YLR418C, strain cdc73, stronger effect = lower value 0.994 | locus YML016C, strain PPZ1, stronger effect = lower value 1.03 | locus YML032C, strain rad52, stronger effect = lower value 0.995 | locus YML120C, strain ndi1, stronger effect = lower value 0.998 | locus YML124C, strain tub3, stronger effect = lower value 1.01 | locus YMR058W, strain fet3, stronger effect = lower value 1.03 | locus YMR078C, strain ctf18, stronger effect = lower value 1 | locus YMR125W, strain sto1, stronger effect = lower value 1.02 | locus YMR129W, stronger effect = lower value 0.991 | locus YMR205C, strain PFK2, stronger effect = lower value 1.02 | locus YMR223W, strain ubp8, stronger effect = lower value 1.02 | locus YMR231W, strain pep5, stronger effect = lower value 1.02 | locus YMR307W, strain GAS1, stronger effect = lower value 0.983 | locus YNL067W, strain RPL9B, stronger effect = lower value 1.02 | locus YNL071W, strain lat1, stronger effect = lower value 1.03 | locus YNL128W, strain TEP1, stronger effect = lower value 1.02 | locus YNL183C, strain NPR1, stronger effect = lower value 0.925 | locus YNL209W, strain ssb2, stronger effect = lower value 0.993 | locus YNL233W, strain BNI4, stronger effect = lower value 1.01 | locus YNL248C, strain rpa49, stronger effect = lower value 1.02 | locus YNL250W, strain rad50, stronger effect = lower value 1.01 | locus YNL271C, strain bni1, stronger effect = lower value 1 | locus YNL298W, strain CLA4, stronger effect = lower value 0.999 | locus YNL307C, strain MCK1, stronger effect = lower value 1 | locus YNL322C, strain KRE1 (second series), stronger effect = lower value 1.01 | locus YNR049C, strain mso1, stronger effect = lower value 0.986 | locus YNR052C, strain pop2, stronger effect = lower value 1.03 | locus YOL006C, strain TOP1, stronger effect = lower value 1.07 | locus YOL012C, strain htz1 1.17 | locus YOL147C, strain pex11, stronger effect = lower value 1.01 | locus YOR001W, strain rrp6, stronger effect = lower value 1.02 | locus YOR061W, strain CKA2, stronger effect = lower value 1.02 | locus YOR069W, strain VPS5, stronger effect = lower value 1.02 | locus YOR070C, strain gyp1, stronger effect = lower value 1 | locus YOR080W, strain dia2, stronger effect = lower value 1.01 | locus YOR083W, strain WHI5, stronger effect = lower value 1.01 | locus YOR106W, strain vam3, stronger effect = lower value 1.07 | locus YOR136W, strain idh2, stronger effect = lower value 1.01 | locus YOR144C, strain elg1, stronger effect = lower value 1 | locus YOR184W, strain ser1, stronger effect = lower value 1 | locus YOR231W, strain MKK1, stronger effect = lower value 0.981 | locus YOR265W, strain rbl2, stronger effect = lower value 1 | locus YOR270C, strain vph1, stronger effect = lower value 1.11 | locus YOR290C, strain snf2, stronger effect = lower value 0.982 | locus YOR316C, strain cot1, stronger effect = lower value 1 | locus YPL051W, strain arl3, stronger effect = lower value 1.01 | locus YPL078C, strain atp4, stronger effect = lower value 1.03 | locus YPL106C, strain sse1, stronger effect = lower value 1.01 | locus YPL240C, strain hsp82, stronger effect = lower value 0.996 | locus YPL256C, strain CLN2, stronger effect = lower value 0.957 | locus YPR119W, strain clb2, stronger effect = lower value 1 | locus YPR141C, strain kar3, stronger effect = lower value 1.01 | locus YPR163C, strain tif3, stronger effect = lower value 0.992 | locus YPR167C, strain met16, stronger effect = lower value 1.03 | strain wtn01, stronger effect = lower value 0.993
